Inconclusive results are not listed. Active and inactive are the calls of the source. The call rests on the fitted dose curve; in most records, active means well fitted curve in the direction sought with a large enough effect; inconclusive means small, poorly fitted or top-dose-only effect, or another doubt; inactive means no such curve, though single readings can be large; an effect the other way counts as inactive or inconclusive.
Experiments:
[1] = target: Calcium and integrin-binding protein 1 (Homo sapiens) (UniProt Q99828); assay: Primary qHTS for Identification of Calcium Integrin Binding Protein 1 (CIB1) Competitor (AID 1508620); conditions: CIB1-GST / FITC-alphaIIb peptide fluorescence polarization; series mostly up to 57.7 µM;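 further: GST tagged CIB1 binding a fluorescein labelled alphaIIb integrin peptide tracer; top concentration of the series differs between compounds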
Calcium and integrin-binding protein 1 (Homo sapiens), sequence (Q99828 whole entry, looked up): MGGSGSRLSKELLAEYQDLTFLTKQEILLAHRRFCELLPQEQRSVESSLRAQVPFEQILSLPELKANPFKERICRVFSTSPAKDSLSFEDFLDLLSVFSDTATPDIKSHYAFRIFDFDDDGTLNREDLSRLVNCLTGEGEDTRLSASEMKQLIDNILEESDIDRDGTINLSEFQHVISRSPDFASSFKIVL
How it was run: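 Fluorescence polarization competition: GST-tagged CIB1 (1 uM final) preincubated with compound 15 min at room temperature, then FITC-labelled alphaIIb peptide (100 nM final) added. After 15 min at room temperature, polarization read at Ex 480/Em 540.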

[2] = Primary qHTS for inhibitors of nuclear receptor binding SET domain protein 2 (NSD2) in an isogenic RCH-ACV NSD2 p.E1099K mutant (9B) (AID 1645876); conditions: RCH-ACV NSD2 E1099K (9B) viability, CellTiter-Glo, 72 h; series mostly up to 44.9 µM; further: nearly all actives have a fitted effect of over 70% in size
[3] = Primary qHTS for inhibitors of nuclear receptor binding SET domain protein 2 (NSD2) in an RCH-ACV wild type WT cells (2C) (AID 1645877); conditions: RCH-ACV (leukaemia line) NSD2 WT (2C) viability, CellTiter-Glo, 72 h; series mostly up to 44.9 µM; further: nearly all actives have a fitted effect of over 70% in size

Measured: Potency

C/C1=C\CC(C)(C)/C=C/C/C(C(=O)O)=C/CC1
inactive: [1] | [2] | [3]

CCC12CCCN3CCc4c(n(c5ccccc45)C(O)C1)C32 (stereo not given)
inactive: [1] | [2] | [3]

C[C@@H]1[C@H](O)[C@@H]2OC(=O)C3=C2[C@H](CCC3)[C@@]12C[C@@H](c1ccoc1)OC2=O
inactive: [1] | [2] | [3]

CC1=CC(=O)CC(C)(C)C1CCC(C)O[C@@H]1O[C@H](CO)[C@@H](O)[C@H](O)[C@H]1O (stereo not given in full)
inactive: [1] | [2] | [3]

CC1(C(=O)O)CCCC2(C)C3CC4C5CC3(CCC12)CC45C (stereo not given)
inactive: [1] | [2] | [3]

COc1cc(C(C)=O)ccc1O[C@@H]1O[C@H](CO[C@@H]2OC[C@@H](O)[C@H](O)[C@H]2O)[C@@H](O)[C@H](O)[C@H]1O
inactive: [1] | [2] | [3]

C=C1CC2C(C)(CCC(=O)O)C(C(C)(C)O)CCC2(C)C2(C(=O)OC)C(=O)C(C)(O)C(=O)C12C (stereo not given)
inactive: [1] | [2] | [3]

C=C1C[C@@]2(O)O[C@@]3(C[C@H]2C(C)C)[C@@H](C)CC[C@@H]13
inactive: [1] | [2] | [3]

CC1=C(CO)CC(C(C)C2CCC3C4CC=C5CC(OC6OC(COC7OC(CO)C(O)C(O)C7O)C(O)C(O)C6O)CC(O)C5(C)C4CCC23C)OC1=O (stereo not given)
inactive: [1] | [2] | [3]

C=C(CCO)C(=O)OCC1OCC(OC(=O)C(=C)CCO[C@@H]2O[C@H](CO)[C@@H](O)[C@H](O)[C@H]2O)C(O)C1O (stereo not given in full)
inactive: [1] | [2] | [3]

From PubChem BioAssay (NCATS)
